Among all 52,000 compounds or so, about 4,300 (8.3%) were called active. No stated cut-off is given here; in the data, active means survival mostly below about 52% (no sharp cut-off); inactive means mostly above about 56%. The list comes from a sample in which actives are over-represented; it also holds similar structures and randomly drawn compounds.
What follows are compounds tested on DeltatarO mutant (assay: S. aureus survival, RN4220 and DeltatarO strains – OD600, teichoic acid synthesis inhibitors, primary screen (AID 463173)). Settings: S. aureus RN4220 wild type/DeltatarO growth, OD600, 18 h, stronger effect = lower value, screened at 18.75 µg/mL (by protocol).

| SMILES | survival |
| --- | --- |
| Cc1c(C(=O)NCCN(C)C)oc2c1-c1nn(Cc3ccccc3Cl)cc1CC2 | 110% (inactive) |
| COc1ccccc1CNC(=O)COCc1cc(-c2ccc3c(c2)OCO3)on1 | 25% (active) |
| COc1ccc(NC(=O)c2cc(-c3ccccc3F)no2)cc1 | 78% (inactive) |
| O=C(O)CC1c2ccccc2CCN1C(=O)Nc1cc(Cl)ccc1Cl (centres undefined) | 94% (inactive) |
| CCCCCn1c(=O)[nH]c2cc(C(=O)N3CCN(c4cccc(OC)c4)CC3)ccc2c1=O | 55% (active) |
| COc1ccc(-c2nc3ccccc3o2)cc1NC(=O)COc1ccc(C(C)(C)C)cc1 | 4% (active) |
| CCc1nc(-c2cc(S(=O)(=O)N3CCN(c4ccccc4F)CC3)ccc2OC)no1 | 42% (active) |
| Cc1ccc(NC(=O)CCS(=O)(=O)c2cccc3nonc23)c(C)c1 | 99% (inactive) |
| CCn1cc2nc(SCc3ccc(C)cc3)n(CCc3ccccc3)c(=O)c2n1 | 78% (inactive) |
| COc1ccc(N2CCN(C(=O)CNS(=O)(=O)c3ccc(Br)s3)CC2)cc1 | 32% (active) |
| Cc1nn(C(=O)COc2ccccc2)c(C)c1Sc1ccccc1 | 115% (inactive) |
| O=S(=O)(c1cccc(Cl)c1)n1c(/C=C/c2ccccc2Cl)nc2ccccc21 | 68% (inactive) |
| COc1ccc(NC(=O)c2sc3nc4c(cc3c2N)CCCCCC4)cc1 | 127% (inactive) |
| Cc1cc(NC(=O)CCCn2c(C)c3cnn(-c4ccccc4)c(=O)c3c2C)ccc1Br | 71% (inactive) |
| Cc1nc(C)c(CCNS(=O)(=O)c2ccc(C)c(C)c2)s1 | 97% (inactive) |
| O=C(CSc1nc2ccccc2nc1Cc1ccc(Cl)cc1)N1CCc2ccccc21 | 93% (inactive) |
| CCOc1ccc(-c2cc(C(=O)NCc3ccccc3)c3c(-c4ccc(CC)cc4)[nH]nc3n2)cc1 | 47% (active) |
| Cc1cccc(OCc2cc(=O)n3c(-c4ccccc4)csc3n2)c1C | 77% (inactive) |
| Cc1ccc(Cn2c(CCNC(=O)c3cccc(C)c3)nc3ccccc32)cc1 | 60% (inactive) |
| COc1ccc(C(CC(=O)Nc2cc(Cl)c(OC)cc2OC)N2Cc3ccccc3C2=O)cc1 (centres undefined) | 0% (active) |
| Cc1nn(CCC(=O)Nc2cc(F)ccc2F)c(=O)c2nn(-c3ccccc3)c(C)c12 | 99% (inactive) |
| Cc1ccc(NC(=O)Nc2ccc3nc(N4CCN(C)CC4)cc(C)c3c2)cc1C | 101% (inactive) |
| C[N+](C)(C)CC(O)COc1ccccc1 (centres undefined) | 82% (inactive) |

| SMILES | survival |
| --- | --- |
| Cc1ccc(CNC(=O)Cc2c(C)c3c(cc(C)c4c(C)coc43)oc2=O)cc1 | 100% (inactive) |
| COc1ccccc1N1CCN(S(=O)(=O)CCNC(=O)COc2ccccc2F)CC1 | 83% (inactive) |
| CCC(=O)Nc1ccc(-c2nc3ccc(NC(=O)CC)cc3[nH]2)cc1 | 66% (inactive) |
| Cc1ccc(N2CC(NC(=O)CCc3ccccc3)CC2=O)cc1 (centres undefined) | 20% (active) |
| Cc1cc(Br)cc(C)c1OCC(=O)Nc1ccc(S(=O)(=O)Nc2ncccn2)cc1 | 56% (inactive) |
| Cc1ccc(-n2ncc3c(=O)n(Cc4cccc(Cl)c4)cnc32)cc1C | 91% (inactive) |
| Cc1ccc(S(=O)(=O)N=C2SCCCS2)cc1 | 91% (inactive) |
| CN(C)c1cccc(C(=O)Nc2nc3ccc(S(=O)(=O)NC(C)(C)C)cc3s2)c1 | 47% (active) |
| Cc1ccc(NC(=O)c2sc3ccccc3c2Cl)cc1 | 66% (inactive) |
| CCOC(=O)c1cc(-c2ccccc2)n(-c2cccc(C(=O)Nc3ccc(F)c(F)c3)c2)c1C | 87% (inactive) |
| CC(C)NC(=O)c1ccc(Cn2c(=O)c3cccn3c3cccnc32)cc1 | 44% (active) |
| CCOc1ccc2c(c1)[C@@H]1C=CC[C@@H]1[C@H](c1ccccc1Cl)N2 | -10% (active) |
| CCC1CN(C(=O)NCc2ccc(C)cc2)c2cc(Cl)ccc2O1 (centres undefined) | 93% (inactive) |
| CCc1ccc(N2C(=O)C3C(C(=O)OC)=NN(C(C)=O)C3C2=O)cc1 (centres undefined) | 75% (inactive) |
| CC1CCN(c2oc(-c3ccc(COc4ccc(Cl)cc4)o3)nc2C#N)CC1 | 81% (inactive) |
| CCOC(=O)c1cccc(NC(=O)N2CC(CC)Oc3ccccc32)c1 (centres undefined) | 54% (inactive) |
| CCCC(=O)N1CCCC(c2nc(-c3cccs3)no2)C1 (centres undefined) | 107% (inactive) |
| O=C(C1CCN(c2nc3ccccc3[nH]2)CC1)N1CCN(c2cccc(Cl)c2)CC1 | 8% (active) |
| CCn1c(SCC(=O)OC)nnc1-c1ccc(O)cc1 | 99% (inactive) |
| Cc1cc(-c2ccccc2)n2nc(-c3cccc(Br)c3)cc2n1 | 14% (active) |
| Cc1ccc(-n2ncc3c(N4CCN(C)CC4)ncnc32)cc1Cl | 96% (inactive) |
| Cc1cccc(Cn2ccn(Cc3ccc(Cl)cc3)c(=O)c2=O)c1 | 121% (inactive) |
| O=C(NCCCN1CCN(c2cccc(Cl)c2)CC1)c1cnn(-c2ccc(F)cc2)c1-n1cccc1 | 32% (active) |

| SMILES | survival |
| --- | --- |
| CCC(=O)Nc1ccccc1-c1nc2ccccc2n(CC(=O)c2ccc(Cl)cc2)c1=O | 35% (active) |
| Cc1cc(OCC(=O)Nc2sc3c(c2C#N)CCC(C)C3)ccc1Cl (centres undefined) | 78% (inactive) |
| CCCNC(=O)Cn1ncc2c3ccccc3n(CCC)c2c1=O | 128% (inactive) |
| O=C(CSc1nnc2scc(-c3ccc(Cl)cc3)n12)Nc1cccc(C(F)(F)F)c1 | 58% (inactive) |
| CC(=O)c1ccc(NC(=O)c2noc3c2CSc2ccccc2-3)cc1 | 54% (inactive) |
| CC(=O)N1c2ccccc2C(=O)C1N1CCN(c2ccccc2F)CC1 (centres undefined) | 90% (inactive) |
| CC(C)COC(=O)/C(C#N)=C\c1ccc(-c2ccccc2Cl)o1 | 67% (inactive) |
| O=C(Oc1ccc2c(c1)OCO2)c1cccc(S(=O)(=O)N2CCCC2)c1 | 58% (inactive) |
| CC1=C(C(=O)Nc2ccc(F)cc2F)C2(CCCCCC2)OC1=O | 83% (inactive) |
| Cc1nc(-c2ccc(F)cc2)sc1CCNC(=O)c1ccccc1C(F)(F)F | 97% (inactive) |
| Cc1ccc(CCNS(=O)(=O)c2c(C)nc3sc(C)c(C)n3c2=O)cc1 | 82% (inactive) |
| COc1cc2c(cc1OC)C(COc1ccc3c(C)cc(=O)oc3c1)N(C(=O)Cc1ccc(F)cc1)CC2 (centres undefined) | 80% (inactive) |
| CCN(CC)CCNC(=O)Cn1ncc2c([nH]c3ccccc32)c1=O | 89% (inactive) |
| Cc1ccc2nc(-c3c[nH]c4ccccc34)c(Nc3ccccc3)n2c1 | 78% (inactive) |
| CCOc1ccc(NC(=O)CSc2oc(-c3cccs3)nc2S(=O)(=O)c2ccc(Cl)cc2)cc1 | 63% (inactive) |
| Cc1ccc(S(=O)(=O)CC(=O)Nc2nc3c(C)cc(C)cc3s2)cc1 | 96% (inactive) |
| CCOc1ccc(C2C(C(N)=O)=C(C)Nc3nc(-c4ccc(OC)cc4)nn32)cc1 (centres undefined) | 87% (inactive) |
| CCc1ccc(NCc2cc3cc4c(cc3n(CC(=O)Nc3ccc(Cl)cc3)c2=O)OCO4)cc1 | 135% (inactive) |
| Cc1cc(=O)n(CC(=O)N2CCCc3ccccc32)c2c1c(C)nn2-c1cccc(F)c1 | 85% (inactive) |
| Cc1ccc(-n2ncc(C(=O)NCc3ccccn3)c2C2CCN(C(=O)OC(C)(C)C)CC2)c(C)c1 | 63% (inactive) |
| Cc1ccccc1NC(=O)CSc1nnc(-c2cccs2)o1 | 71% (inactive) |
| Cc1ccc(-n2ncc3c(N4CCN(C)CC4)ncnc32)cc1 | 81% (inactive) |
| N#Cc1c[nH]n2c(NC3CCCC3)c(-c3cccc(Br)c3)nc12 | 45% (inactive) |

| SMILES | survival |
| --- | --- |
| CCOC(=O)c1sc(NC(=O)C(C)Sc2nc(-c3ccccc3)cc(C(F)(F)F)n2)c(C(=O)OC)c1C (centres undefined) | 159% (inactive) |
| COc1ccc(CNC(=O)c2cc3c(=O)n(C)c4ccccc4c3n2C)c(OC)c1 | 50% (inactive) |
| N/C(=N/OC(=O)c1ccccc1)c1ccccn1 | 87% (inactive) |
| CCOc1ccc2nc(NC(=O)c3cc(=O)c4ccc(C)cc4o3)sc2c1 | 25% (active) |
| COc1ccc(N2CCN(CC(O)COc3c(OC)cccc3OC)CC2)cc1 (centres undefined) | 71% (inactive) |
| O=C(NCCc1ccccc1)c1ccc2nc(CCc3ccccc3)oc2c1 | 32% (active) |
| COCCn1ccc2c(OCC(=O)Nc3ccccc3F)cccc2c1=O | 25% (active) |
| COc1ccccc1N1CCN(C(=O)CSc2n[nH]c(-c3ccccc3)n2)CC1 | 88% (inactive) |
| CN(C)c1ccc(CNC(=O)C2CCN(S(=O)(=O)c3ccc4c(ccn4C)c3)CC2)cc1 | 95% (inactive) |
| COc1ccc(NC(=O)CSc2nc3ccncc3[nH]2)c(OC)c1 | 95% (inactive) |
| CC(=O)Nc1ccc(NC(=O)c2cc3c(=O)n(Cc4cccnc4)ccc3nc2C)cc1 | 57% (inactive) |
| Cc1cc(C)c(NC(=O)c2cc(C)nc3c2c(C)nn3-c2cccc(F)c2)c(C)c1 | 94% (inactive) |
| CCn1cc(C(=O)NCc2ccccc2Cl)c(=O)c2cc(S(=O)(=O)N3CCOCC3)ccc21 | 75% (inactive) |
| CCOC(=O)c1c(NC(=O)COc2cccc(C(F)(F)F)c2)sc2c1CCCCC2 | 60% (active) |
| Cc1ccc(OCC(=O)N(Cc2ccc(Cl)cc2)Cc2ccco2)cc1C | 58% (inactive) |
| CCCCOC(=O)c1ccc(NC(=O)CSc2nc3c(c(=O)[nH]2)CCC3)cc1 | 55% (inactive) |
| Cc1cccc(-c2nc(CS(=O)CC(=O)NCc3ccc(Cl)cc3)c(C)o2)c1 (centres undefined) | 61% (inactive) |
| CCn1nc(-c2ccccc2)c(-c2ccccc2)c(C(=O)Nc2nc(C)c(C(C)=O)s2)c1=O | 53% (inactive) |
| CCCCCn1c(=N)c(S(=O)(=O)c2ccc(C)cc2)cc2c(=O)n3cc(C)ccc3nc21 | 84% (inactive) |
| CC(=O)N1CCc2c(sc3c2c(=O)n(-c2ccc(F)cc2)c(=O)n3Cc2ccc(C#N)cc2)C1 | 107% (inactive) |

Reference: PubChem BioAssay AID463173 (ICCB-Longwood Screening Facility, Harvard Medical School, 2010)
